# In the library only some 1.6% were active in any assay of this set; here they are far more common.
# eIF4E 4G PPI – eIF4E–eIF4G protein interaction inhibitors, primary screen, biochemical, uHTS, TR-FRET, eIF4GI fragment; Eukaryotic translation initiation factor 4E (Mus musculus) + Eukaryotic translation …; TR-FRET eIF4E-eIF4GI(517-606) binding, 2 h; inhibition, % at 21.7 µM; 0.37% of 220,000 active; AID 782, 2007;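 active = inhibition above about 30%, limit read from the data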;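 also: 0% = full FRET control wells and 100% = background wells lacking eIF4GI fragment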
# Target sequence (P63073 whole entry, looked up, the tested form may be a part): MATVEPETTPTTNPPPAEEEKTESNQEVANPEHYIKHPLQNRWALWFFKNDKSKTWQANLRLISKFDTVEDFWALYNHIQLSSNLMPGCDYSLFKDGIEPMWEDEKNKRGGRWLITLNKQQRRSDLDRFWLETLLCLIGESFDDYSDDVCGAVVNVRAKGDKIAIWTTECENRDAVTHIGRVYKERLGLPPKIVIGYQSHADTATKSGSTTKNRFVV
# Target sequence (Q04637 whole entry, looked up, the tested form may be a part): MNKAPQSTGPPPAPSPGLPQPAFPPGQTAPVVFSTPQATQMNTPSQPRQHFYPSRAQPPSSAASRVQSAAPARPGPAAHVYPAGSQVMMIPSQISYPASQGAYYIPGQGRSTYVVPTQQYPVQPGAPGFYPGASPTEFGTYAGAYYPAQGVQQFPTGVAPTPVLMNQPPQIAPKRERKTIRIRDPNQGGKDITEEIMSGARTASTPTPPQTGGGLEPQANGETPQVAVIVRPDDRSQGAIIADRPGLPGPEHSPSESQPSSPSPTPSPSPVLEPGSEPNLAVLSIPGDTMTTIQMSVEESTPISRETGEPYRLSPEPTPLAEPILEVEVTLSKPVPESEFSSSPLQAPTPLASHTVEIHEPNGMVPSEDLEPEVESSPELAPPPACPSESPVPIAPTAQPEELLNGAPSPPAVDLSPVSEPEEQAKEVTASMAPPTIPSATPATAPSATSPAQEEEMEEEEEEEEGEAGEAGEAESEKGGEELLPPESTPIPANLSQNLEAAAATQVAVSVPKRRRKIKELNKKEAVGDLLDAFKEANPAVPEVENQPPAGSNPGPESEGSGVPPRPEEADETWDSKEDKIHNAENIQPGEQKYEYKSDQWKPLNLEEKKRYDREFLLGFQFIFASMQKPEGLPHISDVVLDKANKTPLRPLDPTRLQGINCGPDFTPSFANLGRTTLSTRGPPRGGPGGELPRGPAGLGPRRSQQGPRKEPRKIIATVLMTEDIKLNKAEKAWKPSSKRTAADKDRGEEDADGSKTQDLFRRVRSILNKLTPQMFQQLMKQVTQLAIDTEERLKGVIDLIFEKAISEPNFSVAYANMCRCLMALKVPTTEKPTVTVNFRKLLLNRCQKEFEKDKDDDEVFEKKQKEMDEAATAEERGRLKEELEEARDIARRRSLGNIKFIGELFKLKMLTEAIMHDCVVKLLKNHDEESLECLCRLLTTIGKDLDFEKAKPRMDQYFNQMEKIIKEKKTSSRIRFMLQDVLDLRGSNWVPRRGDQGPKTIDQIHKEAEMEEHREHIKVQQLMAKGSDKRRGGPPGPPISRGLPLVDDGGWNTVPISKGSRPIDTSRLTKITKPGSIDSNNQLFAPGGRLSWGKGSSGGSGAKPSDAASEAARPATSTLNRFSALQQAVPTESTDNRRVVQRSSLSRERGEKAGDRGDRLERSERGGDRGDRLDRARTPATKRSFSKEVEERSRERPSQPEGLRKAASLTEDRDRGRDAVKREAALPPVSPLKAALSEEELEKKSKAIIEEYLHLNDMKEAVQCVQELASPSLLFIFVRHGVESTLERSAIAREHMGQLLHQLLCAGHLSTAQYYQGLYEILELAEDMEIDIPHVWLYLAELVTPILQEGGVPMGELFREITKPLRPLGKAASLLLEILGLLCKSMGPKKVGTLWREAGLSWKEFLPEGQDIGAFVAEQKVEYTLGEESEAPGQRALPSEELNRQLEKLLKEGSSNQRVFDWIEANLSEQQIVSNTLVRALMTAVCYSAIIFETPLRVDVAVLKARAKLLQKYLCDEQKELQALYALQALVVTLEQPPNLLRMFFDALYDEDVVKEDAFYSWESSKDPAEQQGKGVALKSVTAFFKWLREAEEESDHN
# PABP1 MLLE inh – inhibitors of PABP1 MLLE–PAM2 peptide binding, primary screen, biochemical, fluorescence polarization, FITC-PAM2, GST-MLLE; Polyadenylate-binding protein 1 (Homo sapiens), P11940; inhibition, % at 20 µM; 0.36% of 360,000 active; AID 588489, 2011; in the data active = inhibition above about 35%, passing the limit was not always enough;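 also: plate controls were DMSO wells with GST-MLLE for no effect and wells lacking GST-MLLE protein for full effect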
# PABP polyA inh – PABP poly(A) RNA binding inhibitors, primary screen, biochemical, fluorescence polarization, uHTS | 1% of 290,000 active | calls only at 35 µM | Polyadenylate-binding protein 1 (Homo sapiens), P11940 | AID 2014, 2009;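 also: calls also rest on retests at 20 µM and on dose response follow-up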
# eIF4H inh – human eIF4H binding inhibitors, primary screen, translation initiation inhibitor project, biochemical, uHTS, fluorescence polarization. Eukaryotic translation initiation factor 4H (Homo sapiens), Q15056. eIF4H fluorescence polarization binding assay. inhibition, % at 35 µM. 0.94% of 290,000 active;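 also: calls also rest on retests at 20 µM and on dose response follow-up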
# PERK inh – block of dimerizer-induced PERK translation repression, primary screen, PERK inhibitor project, CHO PERK-DD cells, SEAP luminescence, HTS. Eukaryotic translation initiation factor 2-alpha kinase 3 (Homo sapiens), Q9NZJ5. CHO PERK-DD fusion, SEAP luminescence translation reporter. inhibition, % at 5.6 µM. 0.17% of 220,000 active. AID 1416, 2008;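 active = inhibition above the mean inhibition of all tested compounds plus 3 SD, set separately per screening campaign, cut at about 2.9% in these data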;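 also: PERK kinase domain activated by AP20187 dimerizer at 100 nM; 0% = DMSO with dimerizer and 100% = rapamycin at 8.4 µM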
# Numbers without * were called inactive; i = inactive; ? = inconclusive; / = no result given; + = active, no number; [ ] = another dose, or the depositor's remark. Unless noted, no rule for the calls is given here.
SMILES,eIF4E 4G PPI,PABP1 MLLE inh,PABP polyA inh,eIF4H inh,PERK inh
Clc1ccc(C2=CC(c3ccco3)n3ncnc3N2)cc1 (centres undefined),9,160,+,?,0
O=Cc1ccc(-c2cccc(C(=O)O)c2)o1,4,15,i,24,0
CC(Sc1nc2ccccc2c(=O)n1C)C(=O)N(C)C1CCCCC1 (centres undefined),/,-20,/,/,/
CC(NC(=O)/C(C#N)=C/c1ccc(OCC(=O)O)cc1)c1ccccc1 (centres undefined),/,-85,+,16,/
CCn1c(SCC(=O)NC2CC2)nnc1-c1csc(C)c1,/,-34,i,-25,/
Cc1cc(C)c2nc(-c3ccccn3)cc(C(=O)N3CCCC3)c2c1,/,23,i,8,/
CCCOc1ccc(Cc2nn3c(=O)/c(=C/c4ccco4)sc3nc2=O)cc1,-17,2,+,84*,-1
CSc1ccccc1C(=O)NCCOc1cccc(C)c1,2,-10,i,-2,0
O=C(O)CC(C(=O)O)N1C(=O)/C(=C/c2ccc(-c3nc4ccccc4s3)o2)SC1=S (centres undefined),5,11,i,127*,0
CC(=O)Nc1ccc(SC[C@H](Cc2ccccc2)N2CC[C@@H](O)CCC2=O)cc1,/,41*,/,/,/
CCc1cc(-c2nnn(CCC3COCCO3)c2CC)ccc1-c1cn(Cc2ccccc2)nn1 (centres undefined),/,8,/,/,/
Cc1ccc(C)c(NC(=S)NNC(=O)c2csc(C(C)C)c2)c1,5,39*,+,13*,-1
Cc1ccc(NS(=O)(=O)c2cc(NC(=O)C(C)Oc3ccccc3)ccc2C)c(C)c1 (centres undefined),-2,-4,i,-5,-1
O=C1c2ccccc2COc2ccc(O)cc21,0,8,i,51*,1
CC1(C)N=C(SCC(=O)Nc2ccccc2)C(c2ccc(Cl)cc2)=N1,3,44*,i,-4,-2
CN1CCN(S(=O)(=O)c2ccccc2)CC1,/,-2,i,-2,/
Cc1cc(C(=O)CSc2nc3ccccc3o2)c(C)n1C1CC1,-2,6,+,88*,1
Cc1ccsc1C(=O)OCC(=O)N1CCc2ccccc2C1,2,-17,i,3,1
CCOC(=O)c1cnc2ccc(Cl)cc2c1NCCN(C)C,-1,42*,i,?,-1
COc1ccc2[nH]c(CN3CCC(n4nccc4NC(=O)C4CC4)CC3)c(C)c2c1,/,-6,i,-5,/
O=C(O)c1cn[nH]c1-c1cccc([N+](=O)[O-])c1,6,10,i,98*,1
NC(=S)n1[nH]c(-c2ccc([N+](=O)[O-])cc2)c(N=Nc2ccc(Cl)cc2)c1=O,9,38,+,?,0
CN(C)c1ccnc2c[cH-]cc12.[Fe].c1ccc(-[c-]2[c-](-c3ccccc3)[c-](-c3ccccc3)[c-](-c3ccccc3)[c-]2-c2ccccc2)cc1 (centres undefined),41*,-9,i,-2,/
CCc1nc2c(OCCOc3ccc(F)cc3)cccn2c1N(C)C(=O)CC(C)C,/,-4,/,/,/
O=C(c1sc2cc(Cl)ccc2c1Cl)N1CCN(CCc2ccccn2)CC1,/,6,i,9,/
SMILES,eIF4E 4G PPI,PABP1 MLLE inh,PABP polyA inh,eIF4H inh,PERK inh
CCCCCCn1c(=O)[nH]c2nc3cc(N)c(C)cc3nc2c1=O,27,i,+,65,0
CCN1C(=O)/C(=C2\SC(=S)N(CC3CCCO3)C2=O)c2ccccc21 (centres undefined),7,/,i,-2,2
O=C1Nc2ccccc2N(O)N1c1cc(-c2ccccc2Cl)no1,-1,7,i,-4,3.2*
COC(=O)c1ccccc1Oc1ccc(NC(=O)CCCl)cc1,0,13,i,-3,1
O=C(N/N=C/c1ccc([N+](=O)[O-])o1)c1ccc2c(c1)OCO2,/,-5,+,79*,/
COC(=O)C1C(c2ccc(N(C)C)cc2)C(C(=O)OC)S(=O)(=O)CS1(=O)=O (centres undefined),1,19,i,-3,0
O=c1cc(Cc2ccccc2)[nH]c(=S)[nH]1,5,33,i,-10,0
CCC1(CC)NC(=O)N(CC(=O)Nc2sc3c(c2C(N)=O)CCC3)C1=O,4,-25,+,79*,2

# Source: PubChem BioAssay
